Screening results: PubChem BioAssay, Sanford-Burnham Center for Chemical Genomics
TROY NFkB inh: TROY signaling inhibition; Q293 LMP1-TROYcd NF-kB luciferase reporter, 4 h; inhibition, % at 10 µM; 360,000 compounds, 0.98% hits; AID 1347056;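 active = compounds whose plate-normalised and pattern-corrected inhibition of the luciferase reporter signal at the single screening dose is 50% or more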
Peg3 prom inh: Peg3 promoter activity inhibition. inhibition, % at 20 µM. 360,000 compounds, 1.7% hits. HeLa PEG-Prom luciferase reporter, luminescence, overnight. AID 588405;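 active = inhibition of at least 50% at 20 µM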
HIF-2a inh: inhibitors of HIF-2a | 786-0 RCC cells HIF-2a reporter, luciferase luminescence, overnight | inhibition, % at 18.8 µM | AID 624352 | 360,000 compounds, 0.72% hits;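 active = inhibition of the luminescence signal of 40% or more relative to plate controls, in a single-dose primary screen at 18.75 µM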
CF NFkB inh: blocks PAF-induced NF-kB reporter in cystic fibrosis cells. 360,000 compounds, 0.86% hits. inhibition, % at 5 µM. KKLEB NF-kB-GFP reporter, GFP fluorescence overnight;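 active = at least 50% inhibition at 5 µM, scaled per plate between neutral and stimulator controls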;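 note: PAF is a Pseudomonas aeruginosa culture filtrate used as stimulus; plate controls were PAF-stimulated DMSO wells for no effect and unstimulated DMSO wells for full effect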
TWEAK Fn14 block: inhibitors of TWEAK-Fn14 interaction signaling. 360,000 compounds, 2% hits. TWEAK-stimulated Fn14 reporter cells, luciferase luminescence, 8 h. inhibition, % at 10 µM; in the data active = inhibition above about 50%
KKLEB cytotox: reduces viability of KKLEB cystic fibrosis airway cells; KKLEB CF airway cells viability, ATPlite luminescence, overnight; hits give low values; cells stimulated with P. aeruginosa culture filtrate; activity change (cytotoxicity), % at 5 µM; 360,000 compounds, 0.36% hits;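 active = corrected activity change at or below -50% at 5 µM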
Starred values were filed as active, the others as inactive; . = no result shown. The list is not random: actives were taken first. Their share in the collection is about 3.9%.

SMILES	TROY NFkB inh	Peg3 prom inh	HIF-2a inh	CF NFkB inh	TWEAK Fn14 block	KKLEB cytotox
O=C(Nc1ccc([N+](=O)[O-])cc1)C(c1ccccc1)c1ccccc1	42.7	51.9*	-4.3	2.2	12.1	3.1
CN1/C(=C\C=Nc2ccc3ccccc3c2)C(C)(C)c2ccccc21	65.5*	1.6	-23.2	-25.7	2.7	6.8
CCC(C)Sc1cccc(-c2nc3ccccn3c2NCc2ccccc2)c1 (centres undefined)	-21.9	73.3*	-300.6	3.9	1.5	-16.0
CCC(=O)Nc1nc(-c2ccc3c(c2)CC(C)N3S(C)(=O)=O)cs1 (centres undefined)	-11.8	-84.8	-210.1	-25.6	-18.6	-7.7
Cc1cc(-c2nc3cc(F)ccc3s2)ccc1N	34.2	-112.0	-44.0	-53.2	75.2*	-30.0
COc1cc(CCNC2=CC(=O)c3ncccc3C2=O)ccc1O	1.2	27.3	39.5	77.9*	10.2	-2.1
O=C(CN(C1CCCCC1)S(=O)(=O)c1ccc(F)cc1)NCC1CCCO1 (centres undefined)	1.7	97.7*	21.9	90.8*	47.3	-94.6*
Cc1nc2nc(SCC(=O)NCc3ccco3)nn2c(C)c1Cc1c(F)cccc1Cl	10.8	19.7	16.6	18.3	-17.4	-5.8
CC(=O)c1cccc(N(C(=O)c2ccco2)C(C(=O)NC2CCCC2)c2cccs2)c1 (centres undefined)	12.3	6.2	12.1	-4.3	12.3	2.6
CC(=O)Nc1ccc(-c2csc(Nc3cc(C)ccn3)n2)cc1	30.0	-207.3	-163.3	-24.4	50.3*	-2.4
Cc1ccc(O)c(C(=O)c2cnc3c(c2)COc2ccccc2-3)c1	5.7	-16.6	15.9	46.2	63.3*	-4.8
Cc1cc(Cl)c(S(=O)(=O)N2CCN(c3ccccn3)CC2)cc1OCC(=O)NC1CCCCC1	53.2*	43.3	6.0	3.4	62.7*	2.9
CC(C)(C)C(=O)Nc1sc2c(c1C#N)CCCCC2	-15.5	-75.7	-94.1	-49.2	-34.6	34.3
COc1ccc(-n2c(C)cc(C(=O)COC(=O)c3ccc(O)cc3O)c2C)cc1	22.7	-95.5	-57.6	28.6	54.4*	21.9
COc1cccc(C=C(C(C)=O)C(=O)c2ccccc2)c1	13.9	.	16.6	.	51.1*	.
Cc1ccc(/C=C2\SC(=S)N(CCCC(=O)N3CCOCC3)C2=O)cc1	8.8	3.7	57.9*	4.1	-1.9	-8.7
NC(=O)CC(NC(=O)c1ccccc1)c1ccc(N2CCC(Cc3ccccc3)CC2)c([N+](=O)[O-])c1 (centres undefined)	55.2*	3.2	12.7	14.8	43.5	-6.5
COc1ccc2nc(Nc3nc(C)c(C(C)=O)s3)sc2c1	-2.6	-289.5	-266.0	-23.1	64.0*	4.0
O=C(Nc1ccc(NC(=O)C2CC2)cn1)c1ccccc1	35.5	-94.7	-57.8	15.4	54.0*	-9.9
Cc1cccc(Nc2nc(-c3sc(C)nc3C)cs2)c1	-30.9	-198.5	-169.7	1.2	24.2	-9.9
O=C(Nc1cccc(-c2ccc(N3CCCCC3)nn2)c1)c1ccc(Br)o1	34.3	-97.9	-168.4	12.2	40.5	-40.1
CCN(CC)c1ccc(Nc2nc(N3CCOCC3)c3ccccc3n2)cc1	35.3	14.9	11.0	10.5	53.9*	-7.6
CCc1nc2ccc(C(=O)NCCc3c[nH]c4ccccc34)cn2c1N(C)Cc1nccn1C	-25.6	16.5	11.3	7.0	17.9	-6.1
O/N=C(\COc1ccccc1O)c1ccccc1	-24.0	-17.6	-2.0	-4.3	-1.9	10.4
CCCCN1C(=O)C2(OCCCO2)c2cccc(C)c21	2.2	16.9	13.3	-4.7	100.4*	5.8
SMILES	TROY NFkB inh	Peg3 prom inh	HIF-2a inh	CF NFkB inh	TWEAK Fn14 block	KKLEB cytotox
COc1ccc(NC(=O)c2ccc(-c3csc(C)n3)cc2)cc1	-42.0	-207.6	-162.9	17.7	4.5	-8.8
Cc1ccccc1-c1nc(-c2cccnc2)no1	-37.8	-205.8	-227.9	-0.1	-4.5	2.9
Cc1cccc(Nc2ccncc2S(N)(=O)=O)c1	12.0	8.4	20.8	15.9	69.5*	-0.5
CCOC(=O)N=S(N)(=O)c1ccccc1 (centres undefined)	7.8	6.8	-4.7	8.2	9.2	-7.1
Cc1ccc(-c2ccc(CCC(=O)O)n2C(C)C)cc1	4.6	-0.3	1.4	-13.4	-10.2	-4.1
O=S1(=O)CCN(c2ccccc2CC(c2c[nH]c3ccccc23)c2c[nH]c3ccccc23)CC1	27.9	57.4*	-12.4	7.4	63.0*	15.2
Cc1cc(C(=O)CSc2nnc(-c3ccccc3)o2)c(C)n1CC1COc2ccccc2O1 (centres undefined)	3.5	5.7	7.1	1.7	26.3	-10.2
CC1=CC(=C(C#N)c2nc3ccccc3s2)C=C(C)N1c1ccc(F)cc1	10.8	-120.6	-169.9	-10.2	-11.5	-1.3
COC(=O)C(Nc1ccccc1Cl)(c1cc(C)c(O)c(C)c1)C(F)(F)F (centres undefined)	18.2	27.4	5.6	-1.2	18.0	12.4
CCn1cc(C(=O)NCCCN2CC(C)CC(C)C2)c(=O)c2cc(S(=O)(=O)N(C)C3CCCCC3)ccc21 (centres undefined)	-12.1	72.6*	30.3	0.5	-11.6	-10.5
COC(=O)c1ccc(C(=O)Nc2ccc3nc(-c4ccncc4)[nH]c3c2)cc1	-6.1	-5.6	2.8	-16.4	35.2	9.0
COc1ccc(CCNc2ccc(S(=O)(=O)N3CCN(C)CC3)cc2[N+](=O)[O-])cc1	3.0	12.9	11.1	-19.4	7.6	0.1
CCOC(=O)C1(Cc2ccccc2)CCN(Cc2csc(C(C)=O)c2)CC1	7.0	19.0	11.5	16.6	-0.9	-5.3
O=C1NC(Cc2ccc(O)cc2)c2nc3ccc(Cl)cc3c(=O)n2-c2cc3ccccc3cc21 (centres undefined)	37.1	60.7*	-39.4	22.8	50.0	-16.9
O=C(CSc1ccc(-c2ccccc2)nn1)c1ccccc1	-67.9	-248.2	-220.7	10.5	-66.9	8.7
CC(=O)N(CCCN(C)C)CCC(C)CCC=C(C)C (centres undefined)	-10.2	8.5	1.1	0.0	0.2	5.7
O=C(Nc1cc(Cl)ccc1N1CCOCC1)c1cc2ccccc2o1	14.3	17.2	6.5	22.6	-12.0	-24.5
CN1CCN(c2ncnc3c2cnn3-c2ccc(Cl)cc2)CC1	80.3*	-55.6	-35.2	-3.8	75.9*	-9.1
Cc1cccc2sc(N(CCCN(C)C)C(=O)CN3C(=O)c4ccccc4C3=O)nc12	-25.5	-38.0	3.8	-2.7	0.7	3.6
